The record followed here is PubChem BioAssay.

Test [1] in a line: stimulators of insulin release from INS-1E, primary screen, cell-based, 5 mM glucose, NPC library (AID 1117329;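 active means compound raises insulin release from rat beta cells at 5 mM glucose, no numeric limit stated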). The note with it: rat INS-1E insulin secretion, at 10 µM, stronger effect = higher value.
Test [2] is described as follows: growth inhibition of GSK3B-pretreated HCT116 cells – cell-based, CellTiter-Glo, 0.2 to 20 µM (AID 1117336;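 active means compounds lowering colon cancer cell viability after pretreatment blocking the GSK3B kinase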). The note with it: HCT116 viability after GSK3B inhibitor, at 20 µM, stronger effect = higher value.
A short description of test [3]: inhibition of endothelial tube formation, primary screen, imaging, VEGF stimulated, CD31 staining, tube area, NPC library (AID 1117340;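 active means compound that reduces growth-factor-driven endothelial tube area in a mixed cell culture, no cutoff stated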). Conditions: VEGF-stimulated ADSC/ECFC co-culture, at 10 µM, stronger effect = higher value.
Test [4] can be described thus: glucagon-like peptide 1 release enhancers, primary assay, NCI-H716 cell line, NPC library (AID 1117341;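 active means compound raises GLP1 secretion from the human gut endocrine cells, with no numeric limit stated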). The note with it: NCI-H716 cells, at 10 µM, stronger effect = higher value.
A short description of test [5]: HCT116 colon cancer cell growth inhibition, primary screen, CellTiter-Glo luminescence, NPC library (AID 1117342;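 active means compounds that lower survival of HCT116 colon cancer cells in the luminescence readout, no numeric limit stated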). Conditions: at 20 µM (top of the series).
Test [6] can be described thus: CellTiter-Glo luminescent readout of SW480 viability loss, NPC library primary (AID 1117343;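 active means compounds that lower viability of the colon cancer cells in the luminescence readout, with no numeric limit stated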). The note with it: CellTiter-Glo luminescence; at 20 µM (top of the series).
Test [7] can be described thus: decreased DLD-1 cellular survival, CellTiter-Glo luminescent readout, NPC compound collection, primary HTS (AID 1117346;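 active means compounds that lower survival of DLD-1 colon cancer cells in the luminescence readout, no cutoff given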). Conditions: DLD-1 viability, CellTiter-Glo luminescence; at 20 µM (top of the series). On the technique in general: In ATP-based viability assays light output follows the ATP content of the culture.
Test [8] can be described thus: modulation of C. elegans fzo-1 (AID 1259413).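 Further: fzo-1 mutant C. elegans worms in liquid wells.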 The note with it: C. elegans fzo-1 modulator screen, mean read-out; stronger effect = higher value.
Test [9] can be described thus: differential killing of epithelial or mesenchymal cells, primary screen, imaging, PC-3E GFP, TEM4-18 mCherry, co-culture (AID 1345086;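 active means compounds killing one labelled cell type while sparing the other, by normalised counts and ratio limits, not self-fluorescent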;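 on all read-outs here: cells exposed to compound for 72 h before imaging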;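 on red/green cell ratio (normalised): normalised mesenchymal count divided by normalised epithelial count so high means epithelial killing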). Conditions: imaging cell counts, at 1 µM; for red/green cell ratio (normalised): actives lie on both sides, counts scaled to control wells, 1 = unselective.
Test [10] is described as follows: growth inhibition of DIPG glioma cells, dose response, cell-based, SU-DIPG-XVII, MIPE5.0, CellTiter-Glo, qHTS (AID 1347060; cut-off not given, nearly all actives have AC50 up to about 26 µM). Conditions: SU-DIPG-XVII viability, CellTiter-Glo ATP luminescence.
Test [11] is described as follows: growth inhibition of DIPG glioma cells, dose response, cell-based, SU-DIPG-XIII, MIPE4.0, CellTiter-Glo, qHTS (AID 1347061; cut-off not given, nearly all actives have AC50 up to about 37 µM;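 further: cells exposed to compound for 48 hours before readout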). Conditions: SU-DIPG-XIII viability, CellTiter-Glo ATP luminescence.
Test [12] in a line: growth inhibition of DIPG glioma cells, dose response, cell-based, JHH-DIPG-1, MIPE4.0, CellTiter-Glo, qHTS (AID 1347062; cut-off not given, nearly all actives have AC50 up to about 27 µM). The note with it: JHH-DIPG-1 viability, CellTiter-Glo ATP luminescence.
The nature of test [13]: growth inhibition of DIPG glioma cells, dose response, cell-based, SU-DIPG-IV, MIPE4.0, CellTiter-Glo, qHTS (AID 1347063; cut-off not given, nearly all actives have AC50 up to about 30 µM;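 further: compound exposure lasted 48 hours before the viability readout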). Conditions: SU-DIPG-IV viability, CellTiter-Glo ATP luminescence.
Test [14] is described as follows: growth inhibition of DIPG glioma cells, dose response, cell-based, SU-DIPG-XIII, MIPE5.0, CellTiter-Glo, qHTS (AID 1347064; cut-off not given, nearly all actives have AC50 up to about 23 µM). Conditions: SU-DIPG-XIII viability, CellTiter-Glo ATP luminescence.
Test [15] relates to Aerobactin synthetase IucA (Klebsiella pneumoniae). Put plainly: IucA aerobactin synthetase inhibitors, biochemical, Tocris library, absorbance (AID 1345561).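 Further: 100% = enzyme without compound and 0% = no enzyme.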 The note with it: purified IucA enzyme assay, absorbance (OD) read-out; stronger effect = lower value;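 tested at 8 µM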.
The mark [16] stands for this setting: measured here: epithelial PC-3E GFP cell survival.
[17] abbreviates: measured here: mesenchymal TEM4-18 mCherry cell survival.

Several values for one entry are separate records, joined by “and”; a condition that tells them apart may be missing. Identical values can stand only once. Records with an inconclusive call do not appear. Activity calls are given as the source filed them. Unless noted, how the calls were made is not given here.

With `CC(C)[C@H](N)C(=O)OCCOCn1cnc2c(=O)[nH]c(N)nc21`, the insulin secretion stimulation in [1] was 4.1% (inactive). Further, the viability decrease in [2] was 4.4% (inactive). Besides, the tube area decrease in test [3] was -8.9% (inactive). In test [4], the GLP1 secretion stimulation was 2.5% (inactive). Moreover, the inhibition of viability in test [5] is -1% (inactive). The viability decrease (inhibition) in [6] was 4.3% (inactive); in [7], -6.2% (inactive). For the same molecule, the mean signal in test [8] is 266 (inactive). For the same molecule, the red/green cell ratio (normalised) in test [9] is 0.91 (inactive). Further, the normalised cell number in [9] (setting [16]) was determined as 1.13; in [9] (setting [17]), 1.03. Moreover, the molecule was classed as inactive in [10], in [11], in test [12], in [13] and in test [14].
Consider `CCCOc1ccc(C(=O)OCCN(CC)CC)cc1N`, for which the insulin secretion stimulation in test [1] was 1.5% (inactive). Also, the viability decrease in [2] was 47.8% (inactive). Moreover, the tube area decrease in test [3] is -3.5% (inactive). In test [4], the GLP1 secretion stimulation was -1% (inactive). The inhibition of viability in test [5] is 74.2% (active). Also, the viability decrease (inhibition) is 36% (inactive) in test [6] and 90.1% (active) in [7]. Moreover, the mean signal in [8] is 287 (active). Moreover, in test [9], the red/green cell ratio (normalised) is 1.08 (inactive). The normalised cell number in [9] (setting [16]) amounted to 1.2; in test [9] (setting [17]), 1.3. Besides, the outcome in test [10], in [12], in [13] and in test [14] was inactive.
On to `O=C(O)CCNC(=O)c1ccc(N=Nc2ccc(O)c(C(=O)O)c2)cc1`, for which the insulin secretion stimulation in [1] is 5.4% (inactive). The viability decrease in [2] is 5.2% (inactive). Besides, the tube area decrease in test [3] is 11.5% (inactive). For the same molecule, the GLP1 secretion stimulation in test [4] is 1.6% (inactive). The inhibition of viability in test [5] is 6.1% (inactive). Besides, the figures for the viability decrease (inhibition) in test [6] and in [7] were 57.8% (active) and 6.7% (inactive), respectively. Also, the mean signal in test [8] is 240 (inactive). For the same molecule, the red/green cell ratio (normalised) in [9] was 1.02 (inactive). Besides, the normalised cell number came to 1.19 in [9] (setting [16]) and 1.21 in test [9] (setting [17]). For the same molecule, the result in [10], in [11], in test [12] and in test [14] was inactive.
As to `O=C(c1ccc(F)cc1)C1CCN(CCn2c(=S)[nH]c3ccccc3c2=O)CC1`, the insulin secretion stimulation in [1] was -1.4% (inactive). The viability decrease in [2] was 63.4% (active). For the same molecule, the tube area decrease in test [3] was -7.4% (inactive). Further, in [4], the GLP1 secretion stimulation was 3.7% (inactive). Further, in test [5], the inhibition of viability was 69.7% (active). The viability decrease (inhibition) in [6] is 69.7% (active); in test [7] it was 59.8% (active). Moreover, the mean signal in test [8] is 246 (inactive). Besides, the remaining activity in test [15] was 106% (inactive).
Regarding `Brc1c(NC2=NCCN2)ccc2nccnc12`, the insulin secretion stimulation in test [1] was 0.4% (inactive). The viability decrease in test [2] is 27% (inactive). Also, the tube area decrease in test [3] was -5.2% (inactive). For the same molecule, the GLP1 secretion stimulation in test [4] was -3.1% (inactive). Further, the inhibition of viability in [5] is 15.1% (inactive). The viability decrease (inhibition) in test [6] is 7.7% (inactive); in [7], -3.7% (inactive). Moreover, the mean signal in [8] is 249 (inactive). Besides, the remaining activity in test [15] is 80.2% (inactive) and 100% (inactive).
For the molecule `COc1ccc(CC2c3cc(OC)c(OC)cc3CC[N+]2(C)CCC(=O)OCCCCCOC(=O)CC[N+]2(C)CCc3cc(OC)c(OC)cc3C2Cc2ccc(OC)c(OC)c2)cc1OC` (centres undefined), the insulin secretion stimulation in test [1] was 13.1% (inactive). In test [2], the viability decrease was 65.7% (active). Besides, the tube area decrease in test [3] was 44.4% (active). The GLP1 secretion stimulation in test [4] is -3% (inactive). Besides, in [5], the inhibition of viability is 6.9% (inactive). In addition, the viability decrease (inhibition) in [6] is 81.7% (active); in test [7], 51.9% (active). Further, the mean signal in test [8] was 250 (inactive). In test [9], the red/green cell ratio (normalised) is 0.8 (inactive). Besides, the normalised cell number in [9] (setting [16]) came out at 1.18; in [9] (setting [17]) it was 0.94. The call in [10], in test [11], in test [12] and in test [13] was inactive.

What is called remaining activity is the signal under treatment as a percentage of the control signal.
